# A selection: hits, their analogues and other compounds. The true share with any hit is near 2.7%.
# Neddylation inh: blocks human cullin neddylation; P61081+Q13564; TR-FRET cullin neddylation, biochemical; calls only at 25 µM; 0.58% of 360,000 active; AID 651699; in the data active = inhibition above about 36%
# proKLK7 act: activates the human kallikrein-7 zymogen; AID 652039; 0.9% of 370,000 active; activation, % at 7 µM; P49862; purified proKLK7, EDANS-DABCYL substrate fluorescence; 100% is mature enzyme control, 0% vehicle;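 active = activation above the mean of all tested compounds plus 3 SD, computed per campaign excluding outliers beyond control limits, cut at about 13% in these data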
# Target sequence (P49862 whole entry, looked up): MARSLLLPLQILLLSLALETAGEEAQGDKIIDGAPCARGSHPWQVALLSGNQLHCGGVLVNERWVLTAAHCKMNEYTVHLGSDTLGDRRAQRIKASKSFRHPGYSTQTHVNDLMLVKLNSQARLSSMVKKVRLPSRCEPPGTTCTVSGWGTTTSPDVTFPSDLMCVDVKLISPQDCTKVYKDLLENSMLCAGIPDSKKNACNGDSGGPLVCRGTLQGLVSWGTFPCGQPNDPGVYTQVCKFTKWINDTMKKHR
# PfG6PD inh: PfG6PD (Plasmodium falciparum) enzyme inhibition. PfGluPho enzyme, NADPH resazurin-diaphorase fluorescence. inhibition, % at 20 µM. 0.78% of 350,000 active. AID 504690;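 active = inhibition reaching at least a set limit at 20 µM in the primary screen, cut at about 59% in these data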;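 note: 0% = DMSO wells with substrate and 100% = DMSO wells lacking glucose-6-phosphate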
# FAS-TE inh: inhibitors of human fatty acid synthase thioesterase domain. recombinant FAS-TE, OMFH fluorogenic substrate, fluorescence endpoint. inhibition, % at 15 µM. 0.67% of 360,000 active. AID 602261;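 active = compounds whose normalised, plate-corrected inhibition of enzyme fluorescence in the single-dose primary screen is 50% or more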;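 note: 0% = DMSO with enzyme and 100% = substrate without enzyme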
# Neddyl inh conf: confirmation of human cullin neddylation inhibitors. shares compounds with Neddylation inh. TR-FRET cullin neddylation biochemical assay. calls only at 25 µM. 13% of 1,800 active. AID 652217; in the data active = inhibition above about 40%;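 note: neddylation substrate is the cullin 1 ring ligase complex with SKP2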
# * = called active by the depositor; i = inactive; · = no result shown; + = active, no number.
SMILES,Neddylation inh,proKLK7 act,PfG6PD inh,FAS-TE inh,Neddyl inh conf
COc1ccc(CCNC(=O)CCC(=O)Nc2ccc3nc(N4CCN(C)CC4)cc(C)c3c2)cc1OC,i,0,3,-7,·
Cc1cc(NC(=O)CN2CCN(S(=O)(=O)c3ccc(Cl)cc3)CC2)no1,i,0,3,-2,·
CCc1nn2c(N(C)CCO)cc(C)nc2c1-c1ccc(F)cc1,+,1,13,-4,i
NS(=O)(=O)c1cccc(Nc2nc3ccccc3nc2NS(=O)(=O)c2ccc(Cl)cc2)c1,+,0,-23,19,+
C=CCN1C(=O)[C@@H](CC(=O)NCc2ccccc2)[C@]2(C(=O)OCC)CCCCC/C=C/12,·,0,·,·,·
COc1cc(-c2cc(C(=O)Nc3ccc(O)cc3)c3ccccc3n2)cc(OC)c1OC,i,0,53,3,·
O=C(NCC1CCN(C(=O)C(=O)c2cc3ccccc3o2)CC1)c1cc(C(F)(F)F)cc(C(F)(F)F)c1,·,0,·,·,·
CN1CCN(CCNC(=O)c2ccc3nc(-c4ccc(F)cc4)c(-c4ccc(F)cc4)nc3c2)CC1,+,-5,4,-1,·
CCCn1c(C)cc(/C=C(\C#N)C(=O)OCC(=O)Nc2cccc(S(N)(=O)=O)c2)c1C,+,-44,-2,-2,i
COc1ccc2oc(C(=O)OCC(=O)N(C)c3c(N)n(Cc4ccccc4)c(=O)[nH]c3=O)c(C)c2c1,+,2,-3,-9,·
O=c1c[n+]([O-])c2ccccc2n1OCc1c(F)cccc1F,+,0,29,-6,+
Cc1ccc(Cn2c(=N)c(C(=O)NCCN3CCOCC3)cc3c(=O)n4ccccc4nc32)cc1,+,1,4,1,+
Cc1ccc(-c2cc(-c3ccc(F)cc3)c(C#N)c(N)n2)o1,+,3,48,10,·
COc1cccc(N2CCN(CC(=O)N(C)Cc3ccccc3Cl)CC2)c1,·,0,·,·,·
CCCC(=O)OC12CCCN(C1)/C(=C/c1ccccc1)C2 (stereo unspecified),·,0,·,·,·
C/C(=N\NC(=O)c1cc(Br)ccc1O)c1cccc(NC(=O)c2ccccc2F)c1,+,1,4,-1,i
Cn1cc(-c2cccc(Cl)c2)cc(C#N)c1=O,+,2,7,4,i
Cc1ccc(S(=O)(=O)c2cc3c(=O)n4ccccc4nc3n(C)c2=N)cc1,+,2,16,12,i
COc1cccc(-c2cc3nc(C)cc(N4CCN(C(=O)c5ccoc5)CC4)n3n2)c1,+,0,16,-3,·
COc1ccc(-c2c(C)nn3c(NC4CCCC4)cc(C)nc23)cc1OC,+,0,23,9,i
C=CCOc1c2ccc(C(=O)NCc3ccc(OC)cc3)cc2nn1C,·,9,-1,-5,·
CCOC(=O)C1=C(C)NC(C)=C(C(=O)OCC)C1C(=O)OCC(=O)NC1CCCCC1,+,3,1,4,i
O=C(/C=C1\OCc2ccccc21)c1ccccc1,i,1,·,·,·
O=C(Cc1ccc(Cl)cc1)NNC(=S)NC(=O)c1cccs1,+,1,-17,-6,i
O=C(CCc1ccccc1)N[C@H]1[C@@H](OC(=O)c2cccnc2)CCC[C@]12C(=O)N(Cc1ccccc1)c1ccccc12,·,1,·,·,·
SMILES,Neddylation inh,proKLK7 act,PfG6PD inh,FAS-TE inh,Neddyl inh conf
COc1ccc2nc(/N=C(\N)NC(=O)C(C)(C)C)nc(C)c2c1,·,6,12,-108,·
COc1ccc(/C=C/c2nnc(NC(C)=O)s2)cc1,+,-5,5,-1,i
CN(C(=S)NC(=O)C12CC3CC(CC(C3)C1)C2)c1ccc(O)cc1,i,2,103*,-6,·
C=CCNc1ncnc2c1cnn2-c1ccc(OC)cc1,+,-1,9,-6,i
Cc1ccc(-c2ccc(C(=O)Nc3ccccc3)o2)c2ccccc12,+,-131,26,24,i
CCCOc1ccc2c(CC)cc(=O)oc2c1C,·,0,-7,16,·
COCCCNC(=O)C[C@H]1C[C@@]2(C(=O)OC)C(=C[C@H](C3CCCC3)O[C@@H]2C)N(CCc2ccc(OC)c(OC)c2)C1=O,·,0,·,·,·
CCOC(=O)C1=C[C@@H](C(C)(C)C)N(S(=O)(=O)c2ccc(C)cc2)[C@H]1c1cccc2ccccc12,i,0,·,25,·
COc1ccc(/C=N/NC(=O)c2ccc(O)cc2O)cc1CSc1ccccn1,+,1,-20,-2,i
O=C(Nc1cccnc1Cl)c1cc(-c2cccc(O)c2)on1,+,-1,-7,-4,+
Cc1cccc(NS(=O)(=O)c2ccc(C3CCCCC3)cc2)n1,+,2,-32,11,i
CCOCCn1c2ccccc2c2nc3ccccc3nc21,+,-5,20,8,i
Cc1ccc(C(=O)N/N=C\c2ccc(-c3ccc(Cl)c(Cl)c3)o2)cn1,+,-463,2,10,i
COCCC1CCCCN1Cc1cn(-c2ccccc2)nc1-c1ccc2c(c1)OCO2 (stereo unspecified),i,0,10,5,·
O=C(NN=Cc1ccccc1O)C(O)c1ccccc1 (stereo unspecified),·,-62,-32,-2,·
CC(NC(=O)c1ccccc1O)c1ccccc1 (stereo unspecified),+,-8,-5,-6,·
COc1ccc(CCNC(=O)C2(C)CCC(=O)N2Cc2ccc(F)cc2Cl)cc1OC (stereo unspecified),+,0,1,-1,i
N/C(=N\OC(=O)CCC1CCCCC1)c1ccc([N+](=O)[O-])cc1,i,-1,-5,27,·
O=C(O)c1cc(Cl)n[nH]c1=O,i,0,·,-5,·
Cc1nc2sc(C(=O)NCc3ccncc3)c(N)c2c(C)c1Cl,·,1,·,·,·
O=C(CSc1nnc2ccc(-c3ccccc3)nn12)NCC1CCCO1 (stereo unspecified),+,4,3,-4,+
Cc1ccc(Cn2nnc3c2-c2ccccc2S(=O)(=O)N(C(C)(C)C)C3)cc1,·,1,·,·,·
Cc1cc(N2CCN(C)CC2)nc2ccc(NC(=O)c3ccccc3F)cc12,i,-1,-22,0,·
COC(=O)c1[nH]c2cc(OC)ccc2c1NC(=O)c1ccc2c(c1)OCO2,+,-3,8,6,i
CNC(=O)c1ccc(Nc2nnc(-c3ccc(C)c(S(=O)(=O)NCC4CCCO4)c3)c3ccccc23)cc1 (stereo unspecified),+,4,21,5,i
SMILES,Neddylation inh,proKLK7 act,PfG6PD inh,FAS-TE inh,Neddyl inh conf
COc1ccc(NC(=O)CSc2nc3nc(-c4cccs4)cc(C(F)(F)F)c3c(=O)[nH]2)c(OC)c1,+,2,4,6,i
O=C(O)c1ccc(-c2nc(-c3ccccc3Cl)cs2)cc1,i,0,-25,0,·
Clc1ccc(/C=N/NC2=Nc3cccc4cccc2c34)cc1,i,1,31,-1,·
COc1ccc(/C=N\NC(=O)c2ccc(-c3ccccc3)cc2)cc1COC(C)=O,+,-2,7,6,i
CCCCN(CC)C(=O)c1cc2c(=O)n3cccc(C)c3nc2s1,+,4,7,8,·
O=C1Nc2ccc(S(=O)(=O)N3CCCCCC3)c3cccc1c23,i,2,-8,-5,·
CC(C)Sc1nnc(-c2ccc(S(=O)(=O)N3CCOCC3)cc2)n1C,+,-1,-5,0,i
